According to PubChem BioAssay (NCI):
The panel holds about 83,000 compounds, 20% with a hit somewhere; the sample as a whole holds those more often.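 The endpoint reported here, percent growth, reads 100 for growth as untreated, 0 for no net growth and -100 for all cells dead.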 A number with no mark means an inactive call. Activity calls are given as the source filed them. How the source made its calls: active means growth percent below 10; inactive means the rest.

Tested on: MDA-MB-468 breast
Assay: NCI-60 one-dose screen, 48 h (100 = growth as untreated, 0 = no growth, -100 = all killed)
Details: 10 µM unless noted

**Q.** `CN=S(=O)(OCCCCCOS(=O)(=NC)c1ccc(C)cc1)c1ccc(C)cc1` (stereo not given) was tested. Which growth did it give?
**A.** 83.3%

**Q.** Which growth does the source give for `Cc1nccc2c3ccc(OCc4cn(Cc5ccc(Br)cc5)nn4)cc3n(CCCc3ccccc3)c12` here?
**A.** 93.4%

**Q.** For `O=C(Cn1c(=O)ccn(CCCCCCCCOc2ccc(Br)cc2)c1=O)Nc1ccc(Oc2ccc(Cl)cc2)cc1`, which growth is on record?
**A.** 34.2%

**Q.** For `COc1cc2ncnc(Nc3cccc(Cl)c3F)c2cc1OC(=O)N1CCN(C)C[C@H]1C`, which growth is on record?
**A.** -10.7% (active)

**Q.** How did the growth turn out when `O=S(=O)(O)C(C(I)I)S(=O)(=O)O` was run?
**A.** 95.9%

**Q.** `COCCOC(=O)c1ccc(C(C)C)cc1` was tested. Which growth did it give?
**A.** 106%

**Q.** For `COc1cc(NCCCN(CC(C)C)CC(C)C)c2ncccc2c1`, which growth is on record?
**A.** -27.1% (active)

**Q.** Which growth does the source give for `Cc1n(Cc2ccc3ccccc3c2)cc[n+]1Cc1ccc2ccccc2c1` here?
**A.** -22.8% (active)

**Q.** `Cc1nc2c3c(-c4ccccc4)c(-c4ccccc4)oc3ncn2n1` was tested. Which growth did it give?
**A.** 93.9%

**Q.** `O=C(NNc1nc(Cl)nc(N2CCN(C(c3ccccc3)c3ccccc3)CC2)n1)c1ccccc1` was tested. Which growth did it give?
**A.** -47.2% (active)

**Q.** How did the growth turn out when `Cn1c2c(Cl)c(Cl)ccc2c2c(C#N)c[nH]c(=O)c21` was run?
**A.** 111%

**Q.** `CC1CCN(CC(=O)Nn2c(COc3ccccc3)nc3ccccc3c2=O)CC1` was tested. Which growth did it give?
**A.** 50.9%

**Q.** With `COc1ccc(-c2cc(/C=C/C(=O)c3ccc(N)cc3)[nH]n2)cc1` as the compound, how does the growth read?
**A.** 4.1% (active)

**Q.** `NC(=N\N=C/c1ccccc1[N+](=O)[O-])/C(N)=N\N=C/c1ccccc1[N+](=O)[O-]` was tested. Which growth did it give?
**A.** 101%

**Q.** Which growth does the source give for `N#C/C(C(=O)c1ccccc1)=C1/C(=O)Nc2ccccc21` here?
**A.** 121%

**Q.** `COc1cc(-c2nc3c(ncc4ccc(=O)n(-c5ccccc5)c43)s2)cc(OC)c1OC` was tested. Which growth did it give?
**A.** 47.3%

**Q.** With `c1ccc2cc(Cn3cc(CSc4nc5ccccc5s4)nn3)ccc2c1` as the compound, how does the growth read?
**A.** 106%

**Q.** How did the growth turn out when `O=C(CCc1nnco1)c1nc2ccc([N+](=O)[O-])cc2[nH]1` was run?
**A.** 113%

**Q.** With `CCN1C(=O)N(CC)C2NC(SC)=NC21` (stereo not given) as the compound, how does the growth read?
**A.** 103%

**Q.** With `CC(CC(CCC(=O)O)(c1ccccc1)c1ccccc1)N(C)C` (stereo not given) as the compound, how does the growth read?
**A.** 98.4%

**Q.** For `CC(C)(C)n1nnnc1C(Nc1nccs1)c1cc2cccc3ccc4cccc1c4c32` (stereo not given), which growth is on record?
**A.** -35.2% (active)

**Q.** For `COc1cc(N=Nc2ccc(O)c3ncccc23)c2ncccc2c1`, which growth is on record?
**A.** -36.5% (active)

**Q.** Which growth does the source give for `COc1cc(C(=O)/C=C/c2c(-c3cccs3)nc3sccn23)cc(OC)c1OC` here?
**A.** -49.5% (active)

**Q.** For `Nc1ccc(-c2nc3ccc4[nH]ncc4c3c3c2CCCC3)cc1F`, which growth is on record?
**A.** 7.24% (active)

**Q.** Which growth does the source give for `C/C(=C\CCc1ccsc1)CC/C=C(\C)CCCN1CCC(CO)CC1` here?
**A.** -27.3% (active)

**Q.** Which growth does the source give for `COc1ccc(-c2ccccc2)cc1-c1c(Nc2cc(Cl)cc(Cl)c2O)c(=O)c1=O` here?
**A.** -3.49% (active)

**Q.** With `COc1ccc(C(=O)c2cc3c(N)c(C(=O)Nc4cccc(OC)c4)sc3nc2C)cc1` as the compound, how does the growth read?
**A.** 4.38% (active)

**Q.** Which growth does the source give for `NNc1nnc2nc(Nc3ccccc3)nc(Nc3ccc(S(N)(=O)=O)cc3)n12` here?
**A.** 126%

**Q.** With `CCOC(=O)c1cnc2c(N=Nc3ccc(OC)cc3)c(N)nn2c1N` as the compound, how does the growth read?
**A.** 116%

**Q.** For `N=C(N)c1ccc(-c2ccc(-c3ccc(Cl)cc3)o2)nc1`, which growth is on record?
**A.** -88.7% (active)

**Q.** For `CCCCCCCCCCCCNC(=O)[C@H]1CSC(c2cc(Br)cs2)N1` (stereo not given in full), which growth is on record?
**A.** -48.7% (active)

**Q.** How did the growth turn out when `C=CC(=O)Nc1cccc(Nc2nc(Nc3ccc(N4CCN(C(C)=O)CC4)cc3OC)ncc2C(F)(F)F)c1` was run?
**A.** -48.8% (active)

**Q.** For `CCCCN(CCCC)CCC(O)c1cc2ccc(C(F)(F)F)cc2c2cc(C(F)(F)F)ccc12` (stereo not given), which growth is on record?
**A.** 39.6%

**Q.** With `COC1=CC(=O)c2ccccc2C1=O` as the compound, how does the growth read?
**A.** 32.7%

**Q.** With `Cn1cc(-c2noc(-c3cn(C)c4ncc(F)cc34)n2)c2cc(Br)ccc21` as the compound, how does the growth read?
**A.** 61.3%

**Q.** How did the growth turn out when `CNC(=O)c1cc(Oc2ccc(NC(=O)Nc3ccc(Cl)c(OC4CCCCC4)c3)c(F)c2)ccn1` was run?
**A.** 15.5%

**Q.** `C=C(C)[C@@H]1CC[C@]2(C(=O)N[C@@H](Cc3ccccc3)C(=O)OC)CC[C@]3(C)[C@H](CC[C@@H]4[C@@]5(C)CCC(=O)C(C)(C)[C@@H]5CC[C@]43C)[C@@H]12` was tested. Which growth did it give?
**A.** 84.2%

**Q.** How did the growth turn out when `Cc1cc(C)cc(NCCC#N)c1` was run?
**A.** 107%

**Q.** `COc1cccc(-c2nc3sccn3c2-c2ccnc(NCCCNS(=O)(=O)c3ccccc3)n2)c1` was tested. Which growth did it give?
**A.** 52%

**Q.** `C#CC#CC#CC#CC#CC#CC#CC#CC[C@H]1OC[C@H](COC(=O)O[C@@H](C(=O)O[C@H]2C[C@@]3(O)[C@@H](OC(=O)c4ccccc4)[C@@H]4[C@]5(OC(C)=O)CO[C@@H]5C[C@H](O)[C@@]4(C)C(=O)[C@H](OC(C)=O)C(=C2C)C3(C)C)[C@@H](NC(=O)c2ccccc2)c2ccccc2)O1` was tested. Which growth did it give?
**A.** 19.3%
